Assay results reported in PubChem BioAssay.
Activity calls are given as the source filed them.

Tests used:
[1] = binders of probe aFSTL3 on microarray, primary screen, stem cell growth factor project, biochemical, small-molecule microarray, fluorescence 635/667 (AID 1064); details: higher = more signal;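 note: measures binding of the biotinylated anti-FSTL3 antibody to printed compounds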
[2] = binders from COS7 lysate, DM2A8 probe, primary screen, torsin A project, cell lysate, small-molecule microarray, fluorescence 635/667 (AID 1065); details: higher = more signal, COS7 lysate expressing mutant human TOR1A
[3] = binders of probe aFGF2 on microarray, primary screen, stem cell growth factor project, biochemical, small-molecule microarray, fluorescence 635/667 (AID 1067); details: higher = more signal;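 note: measures binding of biotinylated aFGF2 protein to printed compounds on slides; z-score merges feature fluorescence and signal-to-noise across triplicate slides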
[4] = binders of probe aFGF10 on microarray, primary screen, stem cell growth factor project, biochemical, small-molecule microarray, fluorescence 635/667 (AID 1071); details: higher = more signal;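 note: score merges 667 nm spot intensity and signal to noise from triplicate slides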
[5] = molecular target: Neurogenic locus notch homolog protein 2 (Homo sapiens) (UniProt Q04721); assay: Notch2 binders on small-molecule microarrays, primary screen, biochemical, small-molecule microarray, 635 nm fluorescence, stem cell growth factors (AID 1073); details: Notch2 binding, higher = more signal
[6] = molecular target: Pro-neuregulin-1, membrane-bound isoform (Homo sapiens) (UniProt Q02297); assay: NRG1 binders on small-molecule microarrays, primary screen, psychiatric disease protein project, biochemical, small-molecule microarray, fluorescence 635/667 (AID 1075); details: NRG1 binding, 635 nm fluorescence, higher = more signal;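 note: score combines 667 nm spot fluorescence with signal to noise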
[7] = system: Neuregulin-1 EGF-like domain; assay: binders of neuregulin-1 EGF-like domain, primary screen, biochemical, small-molecule microarray, 635 nm fluorescence (AID 1081); details: small-molecule microarray binding, higher = more signal;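 note: binding of the protein to compounds printed on small-molecule microarray slides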
[8] = FRG1 promoter luciferase signal modulators, primary screen, FRG1 inhibition for FSHD, cell-based, C2C12 myotubes, firefly/Renilla luciferase, luminescence (AID 1084); details: higher = more signal, called active from +8 up or from −8 down
[9] = binders of probe aFST on microarray, primary screen, stem cell growth factor project, biochemical, small-molecule microarray, fluorescence 635/667 (AID 1086); details: higher = more signal;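 note: score merges 667 nm fluorescence with signal-to-noise of each printed compound spot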
[10] = binders of probe aHhip on microarray, primary screen, stem cell growth factor project, biochemical, small-molecule microarray, fluorescence 635/667 (AID 1087); details: higher = more signal;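 note: score merges spot fluorescence at 667nm with spot signal to noise ratio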
[11] = system: PRMT1 (protein arginine N-methyltransferase 1); assay: PRMT1 binders on small-molecule microarrays, primary screen, biochemical, small-molecule microarray, 635 nm fluorescence (AID 1088); details: small-molecule microarray binding, higher = more signal;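 note: binding of Prmt1 protein to compounds spotted on small-molecule microarray slides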
[12] = yeast growth modulation, basal conditions, primary screen, YJM789 clinical isolate, OD600, 24 h (AID 1089);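 note: growth of clinical yeast isolate S. cerevisiae YJM 789 seeded 1000 cells per well; test concentration not given here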; details: S. cerevisiae YJM789 growth, higher = more signal, called active from +8 up or from −8 down
[13] = fission yeast growth modulation, primary screen, strain 972, OD600, 24 h, no modulator (AID 1090);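 note: basal condition with compound alone and no growth modifier present; test concentration not given here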; details: S. pombe 972 growth, higher = more signal, called active from +8 up or from −8 down
[14] = S. cerevisiae growth modulation with rapamycin, primary screen, strain BY4716, OD600, 96 h (AID 1091); details: higher = more signal, called active from +8 up or from −8 down; note: test concentration not given here
[15] = molecular target: Torsin-1A-interacting protein 2 (Homo sapiens) (UniProt Q8NFQ8); assay: LULL1 binders on small-molecule microarray, primary screen, cell lysate, human LULL1 lysate, 635/667 nm fluorescence (AID 1092); details: hLULL1 lysate binding, 635 nm fluorescence, higher = more signal;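 note: probe is lysate of COS7 cells overexpressing human LULL1; score merges per-feature 667 nm fluorescence with signal-to-noise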
[16] = E. coli growth modulation, two-sided OD650, primary screen, E. coli filamentation project, strain DRC41, 24 h (AID 1093); details: OD650, 24 h, higher = more signal, called active from +8 up or from −8 down;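 note: MC1000 strain lacking acrAB efflux and sulA so SOS filamentation is blocked; test concentration not given here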
[17] = small-molecule microarray binders of probe aLefty2, primary screen, biochemical, biotinylated probe, 635/667 nm fluorescence (AID 1094); details: higher = more signal;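 note: score merges spot fluorescence near 667 nm with spot signal-to-noise ratio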
[18] = system: Noggin (protein binding on small-molecule microarray); assay: Noggin binders on small-molecule microarray, primary screen, biochemical, 635/667 nm fluorescence (AID 1095); details: 635 nm fluorescence, higher = more signal;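 note: score merges 667 nm feature fluorescence with signal to noise over triplicate slides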
[19] = molecular target: Neurogenic locus notch homolog protein 3 (Homo sapiens) (UniProt Q9UM47); assay: NOTCH3 binders on small-molecule microarray, primary screen, biochemical, 635/667 nm fluorescence (AID 1096); details: NOTCH3 binding, 635 nm fluorescence, higher = more signal
[20] = small-molecule microarray binders of probe aEGFR, primary screen, biochemical, biotinylated probe, 635/667 nm fluorescence (AID 1097); details: higher = more signal;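 note: probe is a biotinylated anti-EGFR antibody binding compounds printed on slides; score combines fluorescence near 667 nm and signal to noise of each spot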

Chain of Pro-neuregulin-1, membrane-bound isoform (Homo sapiens) (Q02297 whole entry, looked up, the tested form may be a part, canonical isoform): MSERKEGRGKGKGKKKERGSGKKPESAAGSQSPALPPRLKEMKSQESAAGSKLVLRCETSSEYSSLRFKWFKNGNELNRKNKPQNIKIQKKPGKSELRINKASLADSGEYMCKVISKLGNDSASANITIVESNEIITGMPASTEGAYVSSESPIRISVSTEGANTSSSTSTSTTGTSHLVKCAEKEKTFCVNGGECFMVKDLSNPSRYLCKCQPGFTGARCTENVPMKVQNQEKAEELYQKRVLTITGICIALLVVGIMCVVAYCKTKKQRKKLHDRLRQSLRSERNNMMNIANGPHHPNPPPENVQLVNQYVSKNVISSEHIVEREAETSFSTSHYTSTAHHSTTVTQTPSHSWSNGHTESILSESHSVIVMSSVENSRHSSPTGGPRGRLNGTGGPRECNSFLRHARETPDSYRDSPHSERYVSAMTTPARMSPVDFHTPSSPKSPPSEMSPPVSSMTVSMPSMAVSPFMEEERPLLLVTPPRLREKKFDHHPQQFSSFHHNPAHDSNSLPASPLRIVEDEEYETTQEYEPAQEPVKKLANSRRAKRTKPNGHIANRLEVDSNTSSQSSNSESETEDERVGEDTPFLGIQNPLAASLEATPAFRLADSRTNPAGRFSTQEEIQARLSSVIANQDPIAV
Chain of Neurogenic locus notch homolog protein 2 (Homo sapiens) (Q04721 whole entry, looked up, canonical isoform): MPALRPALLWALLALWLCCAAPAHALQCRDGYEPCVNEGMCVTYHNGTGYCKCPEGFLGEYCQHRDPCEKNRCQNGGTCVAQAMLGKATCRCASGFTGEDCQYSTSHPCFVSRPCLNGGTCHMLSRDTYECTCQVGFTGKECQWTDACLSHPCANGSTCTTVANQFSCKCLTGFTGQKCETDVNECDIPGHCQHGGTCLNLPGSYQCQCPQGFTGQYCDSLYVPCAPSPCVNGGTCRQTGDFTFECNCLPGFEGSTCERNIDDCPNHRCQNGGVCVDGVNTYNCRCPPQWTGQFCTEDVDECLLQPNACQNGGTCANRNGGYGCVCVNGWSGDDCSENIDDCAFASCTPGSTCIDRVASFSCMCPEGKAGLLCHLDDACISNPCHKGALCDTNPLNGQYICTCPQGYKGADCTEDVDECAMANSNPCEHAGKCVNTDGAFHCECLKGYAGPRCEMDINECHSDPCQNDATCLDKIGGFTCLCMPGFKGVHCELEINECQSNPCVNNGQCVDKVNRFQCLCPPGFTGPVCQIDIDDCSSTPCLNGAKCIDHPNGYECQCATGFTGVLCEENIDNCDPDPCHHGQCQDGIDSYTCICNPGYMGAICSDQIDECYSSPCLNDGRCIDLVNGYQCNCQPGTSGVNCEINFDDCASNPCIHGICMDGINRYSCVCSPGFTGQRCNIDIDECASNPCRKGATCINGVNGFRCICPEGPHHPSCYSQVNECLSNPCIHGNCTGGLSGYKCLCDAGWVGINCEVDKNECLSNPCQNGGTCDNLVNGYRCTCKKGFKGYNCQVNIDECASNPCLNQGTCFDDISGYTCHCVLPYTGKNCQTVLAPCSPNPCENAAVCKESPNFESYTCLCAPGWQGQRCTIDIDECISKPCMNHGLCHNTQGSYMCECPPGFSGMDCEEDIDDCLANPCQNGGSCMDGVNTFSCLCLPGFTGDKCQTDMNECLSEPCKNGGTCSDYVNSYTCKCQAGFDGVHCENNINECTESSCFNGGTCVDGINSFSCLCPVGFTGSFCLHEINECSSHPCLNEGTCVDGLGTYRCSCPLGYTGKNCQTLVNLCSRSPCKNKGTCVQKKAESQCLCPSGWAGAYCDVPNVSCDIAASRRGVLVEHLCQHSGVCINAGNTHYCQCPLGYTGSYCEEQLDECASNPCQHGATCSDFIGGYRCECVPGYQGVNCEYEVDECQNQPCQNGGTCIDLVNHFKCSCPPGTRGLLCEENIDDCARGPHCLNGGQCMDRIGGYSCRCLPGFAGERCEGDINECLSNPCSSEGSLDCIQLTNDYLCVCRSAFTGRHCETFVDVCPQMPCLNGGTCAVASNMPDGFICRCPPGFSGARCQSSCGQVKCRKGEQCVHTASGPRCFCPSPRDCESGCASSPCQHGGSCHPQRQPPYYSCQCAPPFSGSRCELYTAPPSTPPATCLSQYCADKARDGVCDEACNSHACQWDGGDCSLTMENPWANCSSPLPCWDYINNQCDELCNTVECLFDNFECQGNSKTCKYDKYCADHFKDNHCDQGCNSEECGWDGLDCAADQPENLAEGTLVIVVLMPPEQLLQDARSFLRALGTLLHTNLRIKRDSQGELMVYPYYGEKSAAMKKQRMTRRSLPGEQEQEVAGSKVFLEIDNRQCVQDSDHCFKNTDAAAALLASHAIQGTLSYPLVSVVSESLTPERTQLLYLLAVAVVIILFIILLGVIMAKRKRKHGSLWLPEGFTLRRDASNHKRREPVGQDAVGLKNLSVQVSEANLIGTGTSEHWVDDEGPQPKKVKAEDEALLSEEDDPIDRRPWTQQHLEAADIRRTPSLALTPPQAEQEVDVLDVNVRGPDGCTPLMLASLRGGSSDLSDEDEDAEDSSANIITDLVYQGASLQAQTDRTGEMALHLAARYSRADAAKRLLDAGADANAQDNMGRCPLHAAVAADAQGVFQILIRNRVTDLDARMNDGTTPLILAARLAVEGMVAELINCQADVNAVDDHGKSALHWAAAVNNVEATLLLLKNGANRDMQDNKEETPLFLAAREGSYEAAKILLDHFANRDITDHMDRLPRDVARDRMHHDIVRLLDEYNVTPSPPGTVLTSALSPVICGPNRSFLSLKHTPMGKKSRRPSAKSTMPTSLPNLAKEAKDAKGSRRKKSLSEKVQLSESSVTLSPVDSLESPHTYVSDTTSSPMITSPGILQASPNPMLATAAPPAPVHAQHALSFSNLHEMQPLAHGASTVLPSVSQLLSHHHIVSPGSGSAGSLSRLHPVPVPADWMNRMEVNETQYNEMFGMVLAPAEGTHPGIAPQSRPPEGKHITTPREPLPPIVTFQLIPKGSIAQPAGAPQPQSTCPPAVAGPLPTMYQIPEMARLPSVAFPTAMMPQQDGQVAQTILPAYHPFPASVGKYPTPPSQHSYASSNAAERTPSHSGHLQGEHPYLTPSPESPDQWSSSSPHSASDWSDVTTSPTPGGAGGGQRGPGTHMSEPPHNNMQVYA
Chain of Torsin-1A-interacting protein 2 (Homo sapiens) (Q8NFQ8 whole entry, looked up): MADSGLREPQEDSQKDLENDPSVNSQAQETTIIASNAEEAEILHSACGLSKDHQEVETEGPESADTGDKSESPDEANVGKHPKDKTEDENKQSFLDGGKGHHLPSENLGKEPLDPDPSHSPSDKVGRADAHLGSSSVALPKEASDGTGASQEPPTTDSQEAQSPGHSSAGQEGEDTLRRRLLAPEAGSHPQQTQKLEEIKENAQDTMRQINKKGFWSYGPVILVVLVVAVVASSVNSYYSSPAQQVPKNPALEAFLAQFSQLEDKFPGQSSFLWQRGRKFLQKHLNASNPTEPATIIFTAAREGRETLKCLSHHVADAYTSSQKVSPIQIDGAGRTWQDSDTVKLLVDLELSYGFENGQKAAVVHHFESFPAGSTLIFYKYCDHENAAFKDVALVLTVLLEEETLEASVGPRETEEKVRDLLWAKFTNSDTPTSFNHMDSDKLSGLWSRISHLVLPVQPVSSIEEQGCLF

| Compound | composite z-score [1] | composite z-score [2] | composite z-score [3] | composite z-score [4] | composite z-score [5] | composite z-score [6] | composite z-score [7] | z-score [8] | composite z-score [9] | composite z-score [10] | composite z-score [11] | z-score [12] | z-score [13] | z-score [14] | composite z-score [15] | z-score [16] | composite z-score [17] | composite z-score [18] | composite z-score [19] | composite z-score [20] |
| --- | --- | --- | --- | --- | --- | --- | --- | --- | --- | --- | --- | --- | --- | --- | --- | --- | --- | --- | --- | --- |
| C=CCN1C(=O)[C@]2(O[C@H](CCO)[C@@H]([Si](C)(C)c3ccc(OC)cc3)[C@@H]2C)c2cc(N3C(=O)COc4ccccc43)ccc21 | 0.174 | -0.142 | -0.0597 | 0.606 | 0.248 | 0.966 | 0.698 | -0.998 (inactive) | -0.0347 | -0.297 | 1.53 | 1.81 (inactive) | 0.0538 (inactive) | 32.6 (active) | 1.29 | 1.64 (inactive) | -0.192 | 0.679 | 0.763 | -0.12 |
| COCCOC(=O)N1C(=O)[C@@]2(c3cc(C#CCCO)ccc31)[C@H](c1ccccc1OCCO)N1[C@H](c3ccccc3)[C@H](c3ccccc3)OC(=O)[C@H]1[C@@H]2C(=O)N1CCCCCCC1 | 2.91 | 0.821 | 0.452 | 0.413 | 1.14 | 1.72 | 1.32 | -3.3 (inactive) | 2.59 | 2.43 | 1.54 | 1.76 (inactive) | 0.11 (inactive) | 2.88 (inactive) | 3.57 | 1.06 (inactive) | 1.39 | 1.86 | 1.05 | 0.837 |
| COc1cc2c(cc1O)C(c1cccs1)N(Cc1sc3ccccc3c1Cl)CC2 (stereo not given) | -0.181 | 1.14 | 0.115 | 1.18 | 1.55 | 2.09 | 1.42 | -0.19 (inactive) | 1.11 | 3.57 | 1.53 | -0.642 (inactive) | -1.93 (inactive) | -1.63 (inactive) | 3.3 | -0.31 (inactive) | 0.105 | 1.03 | 1.03 | 0.14 |
| CN1C(=O)C2C(C1=O)C1C=C(CCCO)C2C(c2cccs2)N1Cc1cc2c(cc1Br)OCO2 (stereo not given) | -0.262 | 0.725 | 0.131 | 0.645 | 1.62 | 2.19 | 1.28 | -3.26 (inactive) | 1.6 | -0.109 | 1.54 | -0.653 (inactive) | -1.25 (inactive) | -0.631 (inactive) | 3.41 | 1.12 (inactive) | 0.0923 | 0.639 | 1.03 | 0.095 |
| COCCOC(=O)N1C(=O)[C@@]2(c3cc(C#CCCO)ccc31)[C@H](C(N)=O)[C@H]1C(=O)O[C@H](c3ccccc3)[C@H](c3ccccc3)N1[C@@H]2c1ccc(OCCO)cc1 | -0.0241 | 0.657 | -0.0202 | 0.48 | 1.43 | 1.1 | 1.17 | 0.478 (inactive) | 0.439 | -0.0994 | 1.54 | 1.94 (inactive) | 0.63 (inactive) | 2.82 (inactive) | 3.02 | -0.187 (inactive) | -0.161 | 0.632 | 0.992 | 0.0754 |
| CC1(C)C(=O)C(c2ccccc2)=C2CN3C(=O)N(CCc4ccccc4)C(=O)C3(Cc3ccc(F)cc3)C=C21 (stereo not given) | 0.817 | -0.339 | 0.248 | 0.173 | 1.47 | 0.536 | 0.631 | 0.927 (inactive) | 1.58 | 0.0818 | -0.203 | 0.54 (inactive) | 0.921 (inactive) | 6.84 (inactive) | 2.52 | -2 (inactive) | 0.428 | -0.459 | 0.337 | 0.133 |
| C=CCC(OC(C)=O)[C@@H]1[C@@H](N(Cc2cccc3ccccc23)C(=O)c2ccc(-c3ccccc3)cc2)c2cc(OCCCO)ccc2N1C(=O)c1ccc(-c2ccccc2)cc1 (stereo not given in full) | -0.0061 | 0.356 | -0.06 | 0.0099 | 0.369 | 0.0975 | -0.453 | -0.774 (inactive) | 0.392 | 0.0274 | -0.0425 | -1.05 (inactive) | -0.0057 (inactive) | -0.415 (inactive) | 0.549 | -1.02 (inactive) | -0.0179 | -0.63 | -0.234 | -0.106 |
| COc1cc2c(cc1OC)CN(C(=O)[C@@H]1[C@H]3C(=O)O[C@H](c4ccccc4)[C@H](c4ccccc4)N3[C@H](c3ccc(O)cc3)[C@@]13C(=O)Nc1ccc(C#CCCO)cc13)CC2 | -0.281 | 0.0865 | -0.0962 | 0.658 | 0.711 | 1.39 | 1.17 | -0.101 (inactive) | 0.628 | -0.201 | 1.34 | 1.09 (inactive) | 0.673 (inactive) | 1.81 (inactive) | 2.5 | -0.385 (inactive) | -0.0809 | 0.32 | 0.667 | -0.0424 |
| O=C1O[C@H](c2ccccc2)[C@H](c2ccccc2)N2[C@H]1[C@@H](C(=O)N1CCCCCCC1)[C@]1(C(=O)Nc3ccc(C#CC4(O)CCCCCC4)cc31)[C@H]2c1ccccc1OCCO | 4 | 2.61 | 0.935 | 1.46 | 1.83 | 2.5 | 1.33 | -1.5 (inactive) | 3.82 | 1.9 | 1.54 | 1.56 (inactive) | 0.462 (inactive) | 3.41 (inactive) | 5.1 | 1.04 (inactive) | 1.91 | 2.38 | 1.03 | 1.51 |
| O=C1C2C=CC(C(O)c3ccc4c(c3)OCO4)N(Nc3ccccc3)C2C(=O)N1c1ccccc1 (stereo not given) | 0.154 | -0.186 | 0.0917 | 0.847 | 1.55 | 1.46 | 1.09 | -0.545 (inactive) | 1.38 | -0.204 | 1.46 | -0.293 (inactive) | 0.292 (inactive) | 0.593 (inactive) | 3.05 | -0.784 (inactive) | 0.266 | -0.0526 | 1.1 | 0.11 |
